Bioassay records deposited in PubChem BioAssay by National Center for Advancing Translational Sciences (NCATS).
TDP1 cell noCPT: qHTS for Inhibitors of human tyrosyl-DNA phosphodiesterase 1 (TDP1): qHTS in cells in absence of CPT. DT40 Tdp1-/- hTDP1 cells, no CPT, ATP luminescence, 48 h. Potency, µM (series often up to 46.2 µM), for the others: at the top dose activity change, negative = growth inhibition, actives largely listed as inhibitors. actives 15% (n = 420,000). AID 686978, 2013; further: potency means the concentration at half of the fitted maximal effect; nearly all actives have a fitted effect of over 55% in size
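Chicken DT40 Tdp1-/- cells complemented with human TDP1, screened without camptothecin (DMSO vehicle only), 400 cells/well. Compounds pin-transferred, cells incubated at 37 °C for at least 48 hr. Growth read as ATP-dependent luminescence (CellTiter-Glo, 30 min at RT).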
Gal4-VP16 FLuc: inhibits Gal4-VP16 luciferase reporter, ROR gamma counter-screen. Drosophila S2 Gal4-VP16 UAS-luciferase, luminescence, 20 h. Potency, µM (top dose mostly 53.6 µM), inactives show at the highest dose activity, negative = inhibition, usual class: inhibitors. actives 3.5% (n = 310,000). AID 2546;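 further: Gal4-VP16 expression switched on by copper sulfate through the metallothionein promoter; potency means the concentration at half of the fitted maximal effect; nearly all actives have a fitted effect of over 50% in size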
IL-1B inflam inh: inhibitors of inflammasome signaling (IL-1 beta secretion); actives 4.7% (n = 360,000); THP-1 LPS/ATP IL-1B secretion, AlphaLISA, 16 h; stronger effect = lower value; activity change, % at 57.5 µM; in the data active means activity change below about -50%; inconclusive means mostly about -30% to -49%
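Secreted IL-1B measured by AlphaLISA bead assay after 16 h compound exposure of THP-1 cells; compounds (final up to 57.5 uM) added 1 h before LPS (250 ng/mL) and ATP (1.25 mM) stimulation; lower signal means less secretion.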
ELG1 repair inh: blocks ELG1-dependent DNA repair in HEK293T cells; Potency, µM (titrated, usually from 46.1 µM), for the others: at the top dose activity change, negative = inhibition, hits mostly inhibitors; actives 2.3% (n = 330,000); HEK293T ELG1-luciferase reporter, luminescence, 16 h; DNA damage induced by 5-fluorouridine; further: potency means the concentration at half of the fitted maximal effect; nearly all actives have a fitted effect of over 55% in size
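Luminescence from the luciferase reporter, measured 30 min after ONE-Glo reagent at room temperature, was the read-out. Beforehand, 2,000 cells per well were exposed for 16 hr at 37 °C to 5-fluorouridine together with compound or vehicle.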
TDP1 cell CPT: growth inhibition of DT40 Tdp1-/-;hTDP1 cells with camptothecin (screen for TDP1 inhibitors). actives 12% (n = 420,000). Potency, µM (series often up to 46.2 µM), without a hit: at the highest dose activity change, negative = growth inhibition, hits mostly inhibitors. chicken DT40 Tdp1-/-;hTDP1 cells + 20 nM CPT, ATP luminescence, 48 h; further: potency means the concentration at half of the fitted maximal effect; nearly all actives have a fitted effect of over 55% in size
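Chicken DT40 Tdp1-/- cells stably complemented with human TDP1 were seeded at 400 cells/well in medium containing 20 nM camptothecin, exposed to pin-transferred compounds, and grown at 37 °C for at least 48 hr. Viability was read as ATP luminescence.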
RORg inh: inhibitors of mouse ROR gamma transcriptional activity | P51450 | Drosophila S2 Gal4-RORgamma UAS-luciferase reporter, 20 h | Potency, µM (top dose mostly 53.6 µM), for inactives: at the top dose activity change, negative = inhibition, hits mostly inhibitors | actives 5.4% (n = 310,000) | AID 2551; further: potency means the concentration at half of the fitted maximal effect; nearly all actives have a fitted effect of over 60% in size
Target sequence (P51450 whole entry, looked up, the tested form may be a part): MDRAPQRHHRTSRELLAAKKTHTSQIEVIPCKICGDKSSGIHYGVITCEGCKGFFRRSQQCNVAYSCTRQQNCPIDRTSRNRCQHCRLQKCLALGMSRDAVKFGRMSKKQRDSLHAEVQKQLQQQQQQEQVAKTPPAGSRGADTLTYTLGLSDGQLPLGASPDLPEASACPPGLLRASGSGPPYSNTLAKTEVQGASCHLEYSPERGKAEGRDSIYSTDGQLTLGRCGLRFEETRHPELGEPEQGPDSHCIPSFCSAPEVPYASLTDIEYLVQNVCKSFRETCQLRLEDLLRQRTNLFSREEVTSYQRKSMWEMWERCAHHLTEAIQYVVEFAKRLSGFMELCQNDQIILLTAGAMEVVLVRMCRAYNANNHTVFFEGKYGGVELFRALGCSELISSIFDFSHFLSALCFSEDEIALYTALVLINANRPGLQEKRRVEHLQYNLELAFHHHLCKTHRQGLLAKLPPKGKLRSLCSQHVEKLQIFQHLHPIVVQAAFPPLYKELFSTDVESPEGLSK
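In this cell-based reporter format, copper sulfate (700 uM final) drives Gal4–ROR gamma fusion expression from a metallothionein promoter in Drosophila Schneider cells; compounds preincubated 1 hr, reporter read after 20 hr at ambient temperature.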
* hit, by the source's call; [ ] = another dose, or the depositor's remark. Compounds with a hit are over-represented: about 21% of the library has one in this group of screens. Unless noted, the call rests on the fitted dose curve; in most records, active means well fitted curve in the direction sought with a large enough effect; inconclusive means small, poorly fitted or top-dose-only effect, or another doubt; inactive means no such curve, though single readings can be large; an effect the other way counts as inactive or inconclusive. On the % scale 0 is the no-effect control and ±100 the full control effect.

What do the screens show for `O=C(COC(=O)c1ccc2c(c1)OCCO2)NCCc1ccccc1`?
TDP1 cell noCPT: -3.9%; IL-1B inflam inh: 12.6; ELG1 repair inh: 0.0%; TDP1 cell CPT: -4.7%

How did COc1ccccc1NC(=O)Cn1nc2c3cc(F)ccc3n(Cc3cccc(C)c3)cc-2c1=O do in these assays?
TDP1 cell noCPT: 19.3%; TDP1 cell CPT: 0.4%

What do the screens show for `CCC(C)Sc1ccc([C@@H]2[C@H]3C(=O)N(C)C(=O)[C@H]3[C@]3(C(=O)OC)CCCN23)cc1` (stereo partly specified)?
TDP1 cell noCPT: 14.6µM*; IL-1B inflam inh: 28.1; ELG1 repair inh: -9.9%; TDP1 cell CPT: inconclusive

Results for Cc1ccc(CNC(=O)c2ccc(N3CCC4(CC3)CC(c3ccccc3)=NO4)c(N)c2)cc1 ?
TDP1 cell noCPT: inconclusive; Gal4-VP16 FLuc: inconclusive; IL-1B inflam inh: 40.5; ELG1 repair inh: -4.1%; TDP1 cell CPT: 2.59µM*; RORg inh: -19.4%

What do the screens show for `CCn1c(SCC(=O)N2CCCCCC2)nc2ccccc2c1=O`?
TDP1 cell noCPT: inconclusive; Gal4-VP16 FLuc: 19.8%; IL-1B inflam inh: -10.6; ELG1 repair inh: -5.5%; TDP1 cell CPT: 20.6µM*; RORg inh: 8.4%

What do the screens show for `CCc1nc2ccc(C(=O)N3CCN(CC)CC3)cc2nc1CC`?
TDP1 cell noCPT: 14.0%; Gal4-VP16 FLuc: -6.4%; IL-1B inflam inh: -5.5; ELG1 repair inh: 0.0%; TDP1 cell CPT: -11.9%; RORg inh: 0.9%

How did O=C(COC(=O)c1c(F)cccc1Cl)NCC1CCCCC1 do in these assays?
TDP1 cell noCPT: -14.5%; IL-1B inflam inh: 18.2; ELG1 repair inh: inconclusive; TDP1 cell CPT: inconclusive

Results for CO/N=C(/C(=O)N[C@@H]1C(=O)N2C(C(=O)O)=C(CSC(=O)c3ccco3)CSC12)c1csc(N)n1 (stereo partly specified) ?
Gal4-VP16 FLuc: -1.6%; RORg inh: -19.5%

How did Cc1[nH]c(=S)sc1Cc1ccc(F)cc1 do in these assays?
TDP1 cell noCPT: inconclusive; Gal4-VP16 FLuc: 10µM*; IL-1B inflam inh: 44.2; ELG1 repair inh: -8.9%; TDP1 cell CPT: 2.6%; RORg inh: 3.98µM*

What do the screens show for `S=C(c1ccc(N2CCCC2)cc1)N1CCCCC1`?
TDP1 cell noCPT: 18.4µM*; Gal4-VP16 FLuc: inconclusive; IL-1B inflam inh: -18.5; ELG1 repair inh: inconclusive; TDP1 cell CPT: 16.4µM*; RORg inh: 8.91µM*

Results for CCCCN(C(=O)c1ccc2c(c1)OCCO2)c1c(N)n(CC(C)C)c(=O)[nH]c1=O ?
TDP1 cell noCPT: -0.1%; IL-1B inflam inh: 1.4; ELG1 repair inh: 25.9%; TDP1 cell CPT: -8.8%

How did COc1ccc(-c2cc(C(=O)N3CC4(C)CC3CC(C)(C)C4)no2)cc1 (stereo unspecified) do in these assays?
TDP1 cell noCPT: inconclusive; Gal4-VP16 FLuc: 0.3%; IL-1B inflam inh: -53.4*; ELG1 repair inh: 3.0%; TDP1 cell CPT: inconclusive; RORg inh: 23.3%

Results for CCCCNC(=S)N/N=C/c1ccc(OCC(=O)Nc2c(C)cc(C)cc2C)c(OC)c1 ?
TDP1 cell noCPT: inconclusive; Gal4-VP16 FLuc: 5.01µM*; IL-1B inflam inh: 27.0; ELG1 repair inh: -0.9%; TDP1 cell CPT: -27.6%; RORg inh: inconclusive

What do the screens show for `COc1ccc(C)c2sc(N(CCN(C)C)C(=O)/C=C/c3cccs3)nc12`?
TDP1 cell noCPT: inconclusive; Gal4-VP16 FLuc: inconclusive; IL-1B inflam inh: -70.8*; ELG1 repair inh: inconclusive; TDP1 cell CPT: inconclusive; RORg inh: -43.9%

Results for Cc1ccc(-c2csc3nc4c5ccccc5c(NCCCN(C)C)nn4c(=O)c23)cc1 ?
TDP1 cell noCPT: 18.4µM*; Gal4-VP16 FLuc: inconclusive; IL-1B inflam inh: inconclusive; ELG1 repair inh: inconclusive; TDP1 cell CPT: inconclusive; RORg inh: inconclusive

What do the screens show for `COCCCNC(=O)Cn1nc(N2CCN(c3ccccc3)CC2)ccc1=O`?
TDP1 cell noCPT: -1.1%; TDP1 cell CPT: 1.1%

What do the screens show for `CC(C)CCSc1nnc2n(-c3ccccc3)c(=O)c3c4c(sc3n12)CC(C)CC4` (stereo unspecified)?
TDP1 cell noCPT: -18.9%; TDP1 cell CPT: -15.6%

Results for CCN(CC)S(=O)(=O)c1cccc(C(=O)NC2CCCCC2)c1 ?
TDP1 cell noCPT: inconclusive; Gal4-VP16 FLuc: 6.4%; IL-1B inflam inh: 3.8; ELG1 repair inh: inconclusive; TDP1 cell CPT: -8.6%; RORg inh: inconclusive

Results for O=C(CSc1ncccn1)Nc1cccc(S(=O)(=O)N2CCOCC2)c1 ?
TDP1 cell noCPT: -24.7%; IL-1B inflam inh: 21.4; ELG1 repair inh: 0.3%; TDP1 cell CPT: -9.6%

How did O=S(=O)(NCC(c1ccco1)N1CCN(c2ccccc2F)CC1)c1ccc(F)cc1 (stereo unspecified) do in these assays?
TDP1 cell noCPT: inconclusive; Gal4-VP16 FLuc: -1.8%; IL-1B inflam inh: 4.8; ELG1 repair inh: -6.5%; TDP1 cell CPT: inconclusive; RORg inh: 3.8%

What do the screens show for `COc1ccc(OC)c(-c2cc(C3CCN(c4cc(Cl)nc(N)n4)CC3)[nH]n2)c1`?
TDP1 cell noCPT: 20.6µM*; Gal4-VP16 FLuc: -5.2%; IL-1B inflam inh: -6.0; ELG1 repair inh: inconclusive; TDP1 cell CPT: 13µM*; RORg inh: 28.2%

How did COc1cc(/C=N/NC(=O)C2C3CCCCC32C)cc(Br)c1O (stereo unspecified) do in these assays?
TDP1 cell noCPT: -1.6%; Gal4-VP16 FLuc: 5.01µM*; IL-1B inflam inh: 11.6; ELG1 repair inh: 4.7%; TDP1 cell CPT: -14.2%; RORg inh: 7.08µM*

How did CCn1c2ccccc2c2cc(NC(=O)c3ccccc3[N+](=O)[O-])ccc21 do in these assays?
TDP1 cell noCPT: 23.1µM*; Gal4-VP16 FLuc: -12.6%; IL-1B inflam inh: 41.1; ELG1 repair inh: inconclusive; TDP1 cell CPT: 20.6µM*; RORg inh: inconclusive

How did CCCCCNC(=O)C(CCc1ccccc1)n1c(=O)c(-c2ccccc2)nc2ccccc21 (stereo unspecified) do in these assays?
TDP1 cell noCPT: 5.8µM*; IL-1B inflam inh: 16.2; TDP1 cell CPT: 5.8µM*

Results for COc1ccc(C(=O)NC(C(=O)NCCc2ccc3c(c2)OCCO3)C(C)C)cc1 (stereo unspecified) ?
TDP1 cell noCPT: inconclusive; Gal4-VP16 FLuc: 11.2%[10 µM]; IL-1B inflam inh: -18.7; ELG1 repair inh: -4.3%; TDP1 cell CPT: -16.4%; RORg inh: -9.0%

What do the screens show for `Cc1cccc(OCCC(=O)Nc2ccc(F)c(F)c2)c1`?
TDP1 cell noCPT: -7.9%; Gal4-VP16 FLuc: -3.0%; IL-1B inflam inh: inconclusive; ELG1 repair inh: -1.5%; TDP1 cell CPT: -4.0%; RORg inh: 9.7%
